Results published in the supplement of paper PMC12669032.

How the values were obtained:
Test in all cases: growth AUC relative to DMSO control (median of replicates) (fraction); higher = more growth (less inhibition), active = hit call of the paper
Settings in all cases: 20 µM; 24 h;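 active = AUC reduced over 20% with Padj below 0.05 in at least 2 of 3 replicates; inactive = otherwise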
Akkermansia muciniphila = tested on: Akkermansia muciniphila
Outline: (§1)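 Area under the growth curve was normalised to the plate median of solvent-only wells, or to row and column medians on the industrial chemical plate. Growth curves came from anaerobic gut bacterial monocultures in mGAM at 37 °C, seeded at OD600 0.05 with 20 µM compound (1% DMSO), and read at OD600 hourly for 24 h with the minimum OD set to 0. The value is the median of three biological replicates grown on separate days.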

Bacteroides caccae = tested on: Bacteroides caccae
Outline: as §1

Bacteroides clarus = tested on: Bacteroides clarus
Outline: as §1

Bacteroides dorei = tested on: Bacteroides dorei
Outline: as §1

Bacteroides stercoris = tested on: Bacteroides stercoris
Outline: as §1

[1] = tested on: Bacteroides thetaiotaomicron
Outline: as §1

Bacteroides uniformis = tested on: Bacteroides uniformis
Outline: as §1

[2] = tested on: Bifidobacterium longum subsp. longum
Outline: as §1

Clostridium difficile = tested on: Clostridium difficile
Outline: as §1

Collinsella aerofaciens = tested on: Collinsella aerofaciens
Outline: as §1

Coprococcus comes = tested on: Coprococcus comes
Outline: as §1

Escherichia coli ED1a = tested on: Escherichia coli ED1a
Outline: as §1

Escherichia coli IAI1 = tested on: Escherichia coli IAI1
Outline: as §1

Eubacterium rectale = tested on: Eubacterium rectale
Outline: as §1

[3] = tested on: Fusobacterium nucleatum subsp. animalis
Outline: as §1

Lactobacillus gasseri = tested on: Lactobacillus gasseri
Outline: as §1

Lactobacillus paracasei = tested on: Lactobacillus paracasei
Outline: as §1

Odoribacter splanchnicus = tested on: Odoribacter splanchnicus
Outline: as §1

[4] = tested on: Parabacteroides distasonis
Outline: as §1

Parabacteroides merdae = tested on: Parabacteroides merdae
Outline: as §1

Measured: growth AUC

c1ccc2c(c1)Cc1ccccc1-2
inactive: Akkermansia muciniphila 1.04 | Bacteroides caccae 1.02 | Bacteroides clarus 1 | Bacteroides dorei 1.03 | Bacteroides stercoris 1.04 | [1] 1 | Bacteroides uniformis 1 | [2] 0.925 | Clostridium difficile 1.01 | Collinsella aerofaciens 1.01 | Coprococcus comes 1.01 | Escherichia coli ED1a 1.03 | Escherichia coli IAI1 1 | Eubacterium rectale 1 | [3] 1.03 | Lactobacillus gasseri 1.05 | Lactobacillus paracasei 1.05 | Odoribacter splanchnicus 1.05 | [4] 0.962 | Parabacteroides merdae 1.02

CCCCOCN(C(=O)CS(=O)(=O)[O-])c1c(CC)cccc1CC.[Na+]
inactive: Akkermansia muciniphila 0.979 | Bacteroides caccae 0.997 | Bacteroides clarus 0.997 | Bacteroides dorei 1.01 | Bacteroides stercoris 0.923 | [1] 0.934 | Bacteroides uniformis 1.03 | [2] 1.07 | Clostridium difficile 1.02 | Collinsella aerofaciens 1.01 | Coprococcus comes 0.957 | Escherichia coli ED1a 0.973 | Escherichia coli IAI1 0.991 | Eubacterium rectale 0.975 | [3] 0.947 | Lactobacillus gasseri 0.914 | Lactobacillus paracasei 0.957 | Odoribacter splanchnicus 0.938 | [4] 1 | Parabacteroides merdae 0.962

CCCCC(CC)COC(=O)COc1cc(Cl)c(Cl)cc1Cl (stereo not given)
inactive: Akkermansia muciniphila 0.936 | Bacteroides caccae 0.97 | Bacteroides clarus 0.93 | Bacteroides dorei 0.984 | Bacteroides stercoris 1.03 | [1] 0.987 | Bacteroides uniformis 0.993 | [2] 0.807 | Clostridium difficile 0.999 | Collinsella aerofaciens 0.948 | Coprococcus comes 0.976 | Escherichia coli ED1a 0.99 | Escherichia coli IAI1 1.03 | Eubacterium rectale 0.903 | [3] 0.9 | Lactobacillus gasseri 1.06 | Lactobacillus paracasei 1.05 | Odoribacter splanchnicus 0.998 | [4] 0.965 | Parabacteroides merdae 0.937

CCc1nc2ncnn2c(N)c1CCCC(=O)O.Cl
inactive: Akkermansia muciniphila 1.12 | Bacteroides caccae 0.907 | Bacteroides clarus 1.03 | Bacteroides dorei 1 | Bacteroides stercoris 1.14 | [1] 0.985 | Bacteroides uniformis 1.02 | [2] 1.01 | Clostridium difficile 1.04 | Collinsella aerofaciens 1 | Coprococcus comes 1.02 | Escherichia coli ED1a 1.02 | Escherichia coli IAI1 1.05 | Eubacterium rectale 1.07 | [3] 1.13 | Lactobacillus gasseri 0.975 | Lactobacillus paracasei 1.1 | Odoribacter splanchnicus 0.952 | [4] 0.991 | Parabacteroides merdae 0.997

C#CC(C)N(C)C(=O)Nc1ccc(Cl)cc1 (stereo not given)
inactive: Akkermansia muciniphila 0.974 | Bacteroides caccae 0.995 | Bacteroides clarus 0.985 | Bacteroides dorei 0.978 | Bacteroides stercoris 1.1 | [1] 1 | Bacteroides uniformis 0.99 | [2] 0.966 | Clostridium difficile 0.946 | Collinsella aerofaciens 1 | Coprococcus comes 1.05 | Escherichia coli ED1a 1.04 | Escherichia coli IAI1 0.988 | Eubacterium rectale 1 | [3] 1.03 | Lactobacillus gasseri 1.07 | Lactobacillus paracasei 1.02 | Odoribacter splanchnicus 0.994 | [4] 0.95 | Parabacteroides merdae 1.01

CC(CNC(=S)[S-])NC(=S)[S-].[Zn+2] (mixture of isomers)
inactive: Akkermansia muciniphila 1.05 | Bacteroides caccae 0.937 | Bacteroides clarus 1.02 | Bacteroides dorei 1 | Bacteroides stercoris 1.12 | [1] 1.01 | Bacteroides uniformis 1.03 | [2] 0.975 | Clostridium difficile 1 | Collinsella aerofaciens 0.999 | Coprococcus comes 1.04 | Escherichia coli ED1a 0.997 | Escherichia coli IAI1 0.983 | Eubacterium rectale 1.15 | [3] 1.08 | Lactobacillus gasseri 0.956 | Lactobacillus paracasei 1.14 | Odoribacter splanchnicus 0.945 | [4] 1.01 | Parabacteroides merdae 1.02

CCOc1ccc2c(c1)C(C)=CC(C)(C)N2
inactive: Akkermansia muciniphila 0.9 | Bacteroides caccae 1.04 | Bacteroides clarus 1 | Bacteroides dorei 1 | Bacteroides stercoris 1.01 | [1] 0.995 | Bacteroides uniformis 1.01 | [2] 1.03 | Clostridium difficile 1.02 | Collinsella aerofaciens 1.02 | Coprococcus comes 1.03 | Escherichia coli ED1a 1.03 | Escherichia coli IAI1 0.986 | Eubacterium rectale 1.06 | [3] 1.03 | Lactobacillus gasseri 0.992 | Lactobacillus paracasei 1.02 | Odoribacter splanchnicus 1.07 | [4] 0.97 | Parabacteroides merdae 1.01

O=C(O)[C@@H](S)[C@@H](S)C(=O)O
inactive: Akkermansia muciniphila 1.14 | Bacteroides caccae 1.01 | Bacteroides clarus 1.05 | Bacteroides dorei 1.01 | Bacteroides stercoris 1.17 | [1] 1.04 | Bacteroides uniformis 1.04 | [2] 1.02 | Clostridium difficile 1.01 | Collinsella aerofaciens 1.02 | Coprococcus comes 1.03 | Escherichia coli ED1a 1.02 | Escherichia coli IAI1 1.03 | Eubacterium rectale 1.18 | [3] 1.05 | Lactobacillus gasseri 0.993 | Lactobacillus paracasei 1.02 | Odoribacter splanchnicus 0.985 | [4] 1.04 | Parabacteroides merdae 1.04

O=C(O)c1ccc(Cl)cc1Cl
inactive: Akkermansia muciniphila 0.987 | Bacteroides caccae 1.03 | Bacteroides clarus 0.989 | Bacteroides dorei 0.994 | Bacteroides stercoris 0.959 | [1] 1.01 | Bacteroides uniformis 0.977 | [2] 0.699 | Clostridium difficile 0.997 | Collinsella aerofaciens 1.02 | Coprococcus comes 1 | Escherichia coli ED1a 0.986 | Escherichia coli IAI1 0.993 | Eubacterium rectale 0.957 | [3] 0.891 | Lactobacillus gasseri 0.991 | Lactobacillus paracasei 0.994 | Odoribacter splanchnicus 1.01 | [4] 0.984 | Parabacteroides merdae 0.989

CCc1cc(C(=O)O)cc(CC)c1C1C(=O)N2CCOCCN2C1=O
inactive: Akkermansia muciniphila 1.02 | Bacteroides caccae 1.04 | Bacteroides clarus 1.03 | Bacteroides dorei 1.05 | Bacteroides stercoris 1.07 | [1] 0.999 | Bacteroides uniformis 1.02 | [2] 1.04 | Clostridium difficile 0.976 | Collinsella aerofaciens 1.03 | Coprococcus comes 1 | Escherichia coli ED1a 1.02 | Escherichia coli IAI1 1.02 | Eubacterium rectale 1.01 | [3] 1.11 | Lactobacillus gasseri 1.11 | Lactobacillus paracasei 1.04 | Odoribacter splanchnicus 1.13 | [4] 0.99 | Parabacteroides merdae 1.04

N[C@@H](Cc1cc(I)c(Oc2cc(I)c(O)c(I)c2)c(I)c1)C(=O)O
inactive: Akkermansia muciniphila 1.1 | Bacteroides caccae 0.944 | Bacteroides clarus 0.96 | Bacteroides dorei 1.04 | Bacteroides stercoris 0.838 | [1] 0.908 | Bacteroides uniformis 1.01 | [2] 0.93 | Clostridium difficile 0.945 | Collinsella aerofaciens 0.923 | Coprococcus comes 0.906 | Escherichia coli ED1a 0.959 | Escherichia coli IAI1 0.941 | Eubacterium rectale 1.04 | [3] 0.838 | Lactobacillus gasseri 0.87 | Lactobacillus paracasei 0.886 | Odoribacter splanchnicus 0.957 | [4] 0.921 | Parabacteroides merdae 0.949

CCCN(CCOc1c(Cl)cc(Cl)cc1Cl)C(=O)NC=O
inactive: Akkermansia muciniphila 1.04 | Bacteroides caccae 0.938 | Bacteroides clarus 0.948 | Bacteroides dorei 0.947 | Bacteroides stercoris 1.07 | [1] 0.94 | Bacteroides uniformis 0.957 | [2] 0.968 | Clostridium difficile 1.01 | Collinsella aerofaciens 0.995 | Coprococcus comes 0.965 | Escherichia coli ED1a 1.04 | Escherichia coli IAI1 0.993 | Eubacterium rectale 1.02 | [3] 1.01 | Lactobacillus gasseri 1.09 | Lactobacillus paracasei 0.9 | Odoribacter splanchnicus 0.956 | [4] 0.925 | Parabacteroides merdae 0.991

ClC=C(c1ccc(Cl)cc1)c1ccc(Cl)cc1
inactive: Akkermansia muciniphila 1.05 | Bacteroides caccae 0.896 | Bacteroides clarus 0.959 | Bacteroides dorei 0.914 | Bacteroides stercoris 0.945 | [1] 0.975 | Bacteroides uniformis 0.996 | [2] 1 | Clostridium difficile 0.977 | Collinsella aerofaciens 0.893 | Coprococcus comes 0.942 | Escherichia coli ED1a 0.99 | Escherichia coli IAI1 0.977 | Eubacterium rectale 0.977 | [3] 0.98 | Lactobacillus gasseri 0.915 | Lactobacillus paracasei 0.946 | Odoribacter splanchnicus 1.07 | [4] 0.977 | Parabacteroides merdae 0.948

COC(=O)c1ccc(CNS(C)(=O)=O)cc1S(=O)(=O)NC(=O)Nc1nc(OC)cc(OC)n1
inactive: Akkermansia muciniphila 0.864 | Bacteroides caccae 0.988 | Bacteroides clarus 1.02 | Bacteroides dorei 1.01 | Bacteroides stercoris 0.871 | [1] 0.991 | Bacteroides uniformis 1.01 | [2] 0.917 | Clostridium difficile 1.02 | Collinsella aerofaciens 1.01 | Coprococcus comes 1.04 | Escherichia coli ED1a 1.02 | Escherichia coli IAI1 1.01 | Eubacterium rectale 1.01 | [3] 0.977 | Lactobacillus gasseri 0.961 | Lactobacillus paracasei 0.925 | Odoribacter splanchnicus 1.07 | [4] 1.03 | Parabacteroides merdae 1.02

O=C(Nc1ccc(F)cc1)c1cccc(Oc2cccc(C(F)(F)F)c2)n1
inactive: Akkermansia muciniphila 0.978 | Bacteroides caccae 0.964 | Bacteroides clarus 0.886 | Bacteroides dorei 0.895 | Bacteroides stercoris 0.82 | [1] 1 | Bacteroides uniformis 1.02 | [2] 1.04 | Clostridium difficile 0.934 | Collinsella aerofaciens 0.865 | Coprococcus comes 0.993 | Escherichia coli ED1a 0.95 | Escherichia coli IAI1 0.95 | Eubacterium rectale 1.02 | [3] 0.927 | Lactobacillus gasseri 0.87 | Lactobacillus paracasei 0.927 | Odoribacter splanchnicus 1.07 | [4] 0.905 | Parabacteroides merdae 0.911

ClC(COCC(Cl)C(Cl)(Cl)Cl)C(Cl)(Cl)Cl (stereo not given)
inactive: Akkermansia muciniphila 0.875 | Bacteroides caccae 0.969 | Bacteroides clarus 0.942 | Bacteroides dorei 1.01 | Bacteroides stercoris 0.952 | [1] 0.91 | Bacteroides uniformis 0.918 | [2] 0.967 | Clostridium difficile 1.02 | Collinsella aerofaciens 1.05 | Coprococcus comes 0.976 | Escherichia coli ED1a 1.01 | Escherichia coli IAI1 0.983 | Eubacterium rectale 0.92 | [3] 0.992 | Lactobacillus gasseri 1.11 | Lactobacillus paracasei 1.08 | Odoribacter splanchnicus 0.971 | [4] 0.98 | Parabacteroides merdae 0.932
